HT1080NT lethal: qHTS for induction of synthetic lethality in tumor cells producing 2HG: qHTS for the HT-1080-NT fibrosarcoma cell line; hit rate 1.6% among 360,000; AID 686970, 2013; HT-1080-NT fibrosarcoma viability, CellTiter-Glo ATP luminescence, 48 h; Potency, µM (series often up to 46.1 µM), for inactives: at the top dose activity, negative = less viability, actives largely listed as cytotoxic;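 note: NT is the 2HG producing partner of a matched IDH1 knockdown line; potency is the fitted concentration of half-maximal effect; 0% = DMSO-treated cells and -100% = media-only wells without cells; nearly all actives have a fitted effect of over 55% in size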
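Toxicity toward the 2HG-producing NT line was scored as %Activity, normalised to DMSO and no-cell wells, from CellTiter-Glo luminescence after 48 hours' treatment.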
IL-1B inflam inh: qHTS for Inhibitors of Inflammasome Signaling: IL-1-beta AlphaLISA Primary Screen; THP-1 LPS/ATP IL-1B secretion, AlphaLISA, 16 h; active compounds read low; activity change, % at 57.5 µM; hit rate 4.7% among 360,000; in the data active = activity change below about -50%; inconclusive = mostly about -30% to -49%
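Secreted IL-1B measured by AlphaLISA bead assay after 16 h compound exposure of THP-1 cells; compounds (final up to 57.5 uM) added 1 h before LPS (250 ng/mL) and ATP (1.25 mM) stimulation; lower signal means less secretion.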
TDP1 cell noCPT: qHTS for Inhibitors of human tyrosyl-DNA phosphodiesterase 1 (TDP1): qHTS in cells in absence of CPT | DT40 Tdp1-/- hTDP1 cells, no CPT, ATP luminescence, 48 h | Potency, µM (highest dose often 46.2 µM), for the others: at the highest dose activity change, negative = growth inhibition, usual class: inhibitors | hit rate 15% among 420,000; note: potency is the fitted concentration of half-maximal effect; nearly all actives have a fitted effect of over 55% in size
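Readout: luminescence from CellTiter-Glo after 30 min in the dark at RT. Cells: DT40 Tdp1-/- with stable hTDP1, 400/well. Exposure: compounds alone, ≥48 hr, 37 °C.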
HT1080 IDH1KD tx: qHTS for induction of synthetic lethality in tumor cells producing 2HG: qHTS for the HT-1080-IDH1KD cell line; HT-1080 IDH1 knockdown viability, ATP luminescence, 48 h; hit rate 2% among 360,000; Potency, µM (top dose mostly 46.1 µM), inactives show at the top dose activity, negative = toxicity, most hits filed as cytotoxic;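 note: potency is the fitted concentration of half-maximal effect; 0% = DMSO wells and -100% = cell-free medium wells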
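Cytotoxicity counter-line: IDH1KD HT-1080, 48 h, CellTiter-Glo. Curves classed by r2, magnitude and activity.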
TDP1 cell CPT: qHTS for Inhibitors of human tyrosyl-DNA phosphodiesterase 1 (TDP1): qHTS in cells in presence of CPT; chicken DT40 Tdp1-/-;hTDP1 cells + 20 nM CPT, ATP luminescence, 48 h; Potency, µM (doses to about 46.2 µM), for the others: at the highest dose activity change, negative = growth inhibition, hits mostly inhibitors; hit rate 12% among 420,000; note: potency is the fitted concentration of half-maximal effect; nearly all actives have a fitted effect of over 55% in size
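Chicken DT40 Tdp1-/- cells stably complemented with human TDP1 were seeded at 400 cells/well in medium containing 20 nM camptothecin, exposed to pin-transferred compounds, and grown at 37 °C for at least 48 hr. Viability was read as ATP luminescence.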
* = called active by the depositor; ? = inconclusive; . = no result shown; [ ] = remark or other dose. Only some compounds are listed: those with a hit (about 19% of all), similar ones and a draw of the others. Unless noted, calls come from the whole dose curve; as a rule, active = well fitted curve in the direction sought with a large enough effect; inconclusive = small, poorly fitted or top-dose-only effect, or another doubt; inactive = no such curve, though single readings can be large; an effect the other way counts as inactive or inconclusive. Unless noted, % is set by controls: 0 for no effect and ±100 for the full control effect.

SMILES	HT1080NT lethal	IL-1B inflam inh	TDP1 cell noCPT	HT1080 IDH1KD tx	TDP1 cell CPT
Cc1ccccc1-c1cc2nc(NCCOc3ccccc3)n(C)c(=O)c2s1	7%	21	?	28%	?
CCn1c(=O)c2sccc2n2c(CCC(=O)NCc3ccc(Cl)cc3)nnc12	.	.	21µM*	.	?
CNS(=O)(=O)c1cccc(C(=O)OCC(=O)N(Cc2ccccc2)C(C)(C)C)c1	18%	2	-29%	1%	-17%
O=C(CN1C(=O)NC2(CCCCC2)C1=O)NCCc1ccccc1	1%	13	17%	0%	-2%
Cc1cc(/C=C2\SC(=O)N(C)C2=O)c(C)n1-c1ccc(S(N)(=O)=O)cc1	3%	12	9.2µM*	0%	18µM*
NS(=O)(=O)c1ccc(NC(=S)N2CCN(Cc3ccc(Cl)c(Cl)c3)CC2)cc1	-25%	-72*	?	-13%	?
C=CCNC(=S)Nc1cccc2[nH]ncc12	18%	21	-3%	16%	-2%
c1ccc(-c2oc3ncnc(NCCCN4CCOCC4)c3c2-c2ccccc2)cc1	-13%	-22	23µM*	-11%	?
COC(=O)c1ccc(SCC(=O)NCc2ccccc2)c([N+](=O)[O-])c1	13%	2	?	14%	2%
Clc1ccc(Cl)c(OCCN2CCCC2)c1	-1%	2	10%	4%	5%
Cc1ccc(NC2CCCN(C(=O)CCn3nccc3C)C2)cc1C (stereo not drawn)	5%	8	-21%	9%	?
CN(C(=O)COC(=O)c1ccccc1OCC(=O)Nc1ccc(Br)cc1)c1ccccc1	-20%	.	11µM*	-13%	?
CC(=O)Nc1ccc2nc(NC(=O)CN3CCOCC3)sc2c1	-3%	1	-16%	-2%	-9%
O=C(NCc1cccs1)c1ccccc1F	11%	-3	-22%	1%	6%
Cc1c(Cl)cccc1NC(=S)NCCc1ccc(F)cc1	-14%	-82*	-19%	-6%	-27%
O=C(NCCSCc1cccc(Cl)c1)C1CCN(S(=O)(=O)Cc2ccccc2)CC1	.	.	-30%	.	-6%
CC1(C(=O)NCc2ccc(C(F)(F)F)cc2)CCN1Cc1c(F)cccc1F (stereo not drawn)	-5%	4	?	0%	16µM*
COC(=O)CCC(C)C1CCC2C3CC[C@H]4CC(O)CC[C@@]4(C)C3CC(O)[C@]12C (stereo partly drawn)	.	.	?	.	-32%
Cc1cc(=O)[nH]c(N=N/C(=N/Nc2ccccc2C)c2ccccc2)n1	?	161	5.2µM*	?	4.6µM*
COc1ccccc1Cc1c(-c2cccc(Cl)c2)nc2c(C)cc(Br)cn12	2%	28	?	8%	?
O=C(NCCCN1CCN(c2ccc(F)cc2)CC1)C1COc2ccccc2C1 (stereo not drawn)	.	.	?	.	23µM*
CC(=O)c1c(C)oc2ccc(N(C(=O)c3ccncc3)S(=O)(=O)c3ccccc3)cc12	-4%	2	?	-13%	-26%
CCn1c(=O)c2sccc2n2c(CCCC(=O)NCCc3ccc(S(N)(=O)=O)cc3)nnc12	-23%	-15	1%	-24%	3%
O=C(CCCC1=NS(=O)(=O)c2ccccc2N1)N1CCN(c2ccc(Cl)cc2)CC1	0%	10	?	-1%	16µM*
CC1(c2ccccc2)NC(=O)N(CC(=O)NCc2cccc(Cl)c2)C1=O (stereo not drawn)	-7%	-9	?	-4%	4%
SMILES	HT1080NT lethal	IL-1B inflam inh	TDP1 cell noCPT	HT1080 IDH1KD tx	TDP1 cell CPT
CSCCC(NC(=O)c1ccc(Cl)cc1Cl)C(=O)N1CCCCCCC1 (stereo not drawn)	-8%	-7	23µM*	-5%	?
Cc1ccc(C(C)C)c(OCC(=O)Nn2c(C)nc3ccccc3c2=O)c1	-3%	23	6.5µM*	-5%	-21%
COc1ccc(-c2oc3ccccc3c(=O)c2O)cc1OC	.	.	-29%	.	-28%
CCOc1ccc(N(C)C(=O)CCc2nnc3ccc(NCc4ccco4)nn23)cc1	-3%	28	?	6%	?
COc1ccc(N2C(=O)C(CC(=O)Nc3ccc(F)cc3)N(CCC3=CCCCC3)C2=O)cc1 (stereo not drawn)	.	.	16µM*	.	?
COc1ccc(-c2cc3nc(C)c(CCC(=O)N4CCN(c5ccccn5)CC4)c(C)n3n2)c(OC)c1	-7%	-28	16µM*	-4%	?
CN(CCC(=O)c1ccccc1)CCC(=O)c1ccccc1	8%	-10	2.9µM*	6%	4.6µM*
CCCCCCCCCC[n+]1ccc(/C=C/c2c(C)[nH]c3ccccc23)cc1	.	.	0.4µM*	.	0.56µM*
O=S(=O)(Cc1ccccc1)N=Nc1c(O)[nH]c2ccc(Br)cc12	-4%	76	18µM*	-3%	13µM*
OCCNCc1cc(Br)ccc1OCc1ccc(Cl)cc1Cl	23µM*	?	9.2µM*	?	18µM*
CC(C)C[C@H](NC(=O)/C=C/[C@H]1O[C@@H](n2ccc(=O)[nH]c2=O)[C@H](O)[C@@H]1O)C(=O)O	21%	-2	49%	?	-1%
Cc1ccc(S(=O)(=O)CCC(=O)Nc2nc(-c3ccncc3)cs2)cc1	1%	?	18µM*	-2%	23µM*
OC1CCN(c2c3c(nc4cc(-c5ccc(Cl)cc5)nn24)CCC3)CC1	-6%	?	21µM*	-12%[9.24 µM]	23µM*
CCCCCCSc1ccc([C@H]2N[C@@](CC(C)C)(C(=O)OC)[C@H]3C(=O)N(C)C(=O)[C@@H]23)cc1OC	-15%	-53*	18µM*	-10%	?
CC(/C=C/c1ccccc1)=N/NC(=O)CNC(=O)c1ccccc1F	7%	13	2%	-11%	13%

Screening data from PubChem.
